Measurements reported in PubChem BioAssay AID686978 (National Center for Advancing Translational Sciences (NCATS), 2013).
In all, about 420,000 compounds went through this assay and about 64,000 (15%) were called active. Inconclusive results (about 27%) are left out. Calls come from the whole dose curve; as a rule, active = well fitted inhibition curve with a large enough effect; inconclusive = small, poorly fitted or top-dose-only effect; inactive = flat fitted curve, though single readings scatter. The list is a sample of the results. Entries that show only a call come without a potency.

Experiment: qHTS for Inhibitors of human tyrosyl-DNA phosphodiesterase 1 (TDP1): qHTS in cells in absence of CPT; note: nearly all actives have a fitted effect of over 55% in size
Settings: DT40 Tdp1-/- hTDP1 cells, no CPT, ATP luminescence, 48 h; activity change, negative = growth inhibition: at 46.2 µM (top of the series)
Method in brief: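 Camptothecin absent (DMSO only). Human TDP1-complemented DT40 knockout cells, 400 cells/well, 37 °C for minimum 48 hr; ATP measured via CellTiter-Glo, 30 min dark incubation, luminescence.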
Potency is the fitted concentration of half-maximal effect.

SMILES | Potency
COc1ccc(C(=O)Nc2ccc(N3CCC(C)CC3)cc2)cc1Br | inactive
C/C(=C/C(=O)N1CCN(C)CC1)C(=O)O | inactive
Cc1ccc(S(=O)(=O)N2CCOCC2)cc1C(=O)OC1CCCCC1=O (centres undefined) | inactive
COCCN(C(=O)C(C)N1C(=O)c2ccccc2C1=O)c1c(N)n(CC(C)C)c(=O)[nH]c1=O (centres undefined) | inactive
C#CCO[C@@H]1C[C@H](n2cnc3c(=O)[nH]c(NC(=O)C(C)C)nc32)O[C@@H]1CO | inactive
CC(C)CCNC(=O)CSc1nc2ccccc2nc1Cc1ccc(Cl)cc1 | inactive
CC1(C)CC(=O)CC2(C1)NCC(c1ccccc1Cl)c1c2[nH]c2ccccc12 (centres undefined) | 16.4 µM (active)
Cc1ccc(S(=O)(=O)/N=C(/Nc2ccc3[nH]c(=O)[nH]c3c2)c2ccccc2)cc1 | inactive
CC(NC(=O)CC1SC(N)=NC1=O)c1ccccc1 (centres undefined) | inactive
CC(=O)Nc1ccccc1C(=O)C(=O)Nc1ccc(F)cc1 | inactive
COc1ccc(S(=O)(=O)NC2(C(F)(F)F)N=C3SCCN3C2=O)cc1 (centres undefined) | inactive
COc1ccc(OC)c(NC(=O)C2CCCN2S(=O)(=O)c2cccc3nsnc23)c1 (centres undefined) | inactive
COc1cccc(C(O)c2nc3ccccc3n2C)c1 (centres undefined) | inactive
O=S(=O)(c1ccc(F)cc1)N1CCN(C(=S)NC2CCCC2)CC1 | inactive
CC(C(=O)O)N1C(=O)c2cccc3cccc1c23 (centres undefined) | inactive
Cn1c(=O)n(CCc2ccccc2)c(=O)c2c1nc1n2CCCN1c1ccccc1 | inactive
CC1CCC(NC(=O)CNC(=O)c2ccc3ccccc3c2)CC1 (centres undefined) | inactive
CCOCCCn1c(SCC(=O)Nc2ccc(CC)cc2)nc2ccccc2c1=O | 13 µM (active)
CCN(c1ccccc1)S(=O)(=O)c1ccc2[nH]c(=O)[nH]c2c1 | inactive
COc1ccc(C(=O)NNC(=S)NC(=O)c2ccccc2)cc1 | 16.4 µM (active)
CCCCN1C(N)=NC[C@@H]1Cc1ccccc1 | 14.6 µM (active)
CC1(C)Oc2ccc3ccc(=O)oc3c2/C(=C/NCCO)C1=O | inactive
CCOC(=O)C1CCCN(C(=O)Cn2ncc3c(C)n(Cc4ccc(F)cc4)c(C)c3c2=O)C1 (centres undefined) | 16.4 µM (active)
Cc1ccc(C(=O)N/C(=C/c2cccs2)C(=O)NCC2CCCO2)cc1 (centres undefined) | inactive
Cc1cccc(N=C2NC(=O)CS2)c1C | inactive
Cc1ccc(S(=O)(=O)N(CCc2ccccc2)c2ccc3c(c2)C2CC3CCN2C(=O)OCc2ccccc2)cc1 (centres undefined) | 9.2 µM (active)

SMILES | Potency
O=C(c1cccs1)N1CCN(C(=O)N2CCOCC2)CC1 | inactive
Cc1nnc(OCC(=O)NCCC2=CCCCC2)c2ccccc12 | inactive
CCCN1C(=O)C(Cc2nc3ccccc3c(=O)n2-c2ccccc2)c2cc(C)ccc21 (centres undefined) | inactive
COc1ccc(C(=O)NCc2ccccc2C)cc1S(=O)(=O)NC1CCCC1 | inactive
CCCN(CCC)C(=O)C1c2ccccc2Oc2ccccc21 | 25.9 µM (active)
O=S1(=O)CC(NCc2ccccc2)C(Nc2ccc(Cl)cc2)C1 (centres undefined) | inactive
COC(=O)CSc1nc(C)c2ccc(OC)cc2n1 | inactive
CC(OC(=O)c1cccc(S(=O)(=O)N2CCOCC2)c1)C(=O)NCC1CCCCC1 (centres undefined) | inactive
Cc1c(C(=O)c2cccc([N+](=O)[O-])c2)c2ccccn2c1CCC#N | inactive
COc1ccc(N2C(=O)C3CCCN3C2c2cccc(OC)c2)cc1 (centres undefined) | inactive
CN(C)CCCNC(=S)NCc1ccc(Cl)cc1 | inactive
COC(=O)c1nc(NC(=O)c2ccccc2)n[nH]1 | inactive
CCOC(=O)c1cc2n(c1C)-c1ccccc1C2=O | inactive
Cn1nnnc1SCC(=O)Nc1ccccc1C(=O)NC1CC1 | inactive
Cc1ccc(C(=O)NNC(=O)C(C)Oc2ccc3ccccc3c2)o1 (centres undefined) | inactive
O=C(O)CCc1cccnc1 | inactive
O=C(Oc1cccc(N2C(=O)C3C4c5ccccc5C(c5ccccc54)C3C2=O)c1)c1ccco1 (centres undefined) | 29.1 µM (active)
COc1ccc(C(=O)N2CCCN(C)CC2)c(OC)c1 | inactive
CC1=Nn2c(nnc2-c2ccccc2)SC1 | inactive
CC(=O)Nc1ccc(S(=O)(=O)NCC2CCC(C(=O)NCCc3ccccc3)CC2)cc1 (centres undefined) | inactive
O=C1N/C(=N\N=C\c2ccco2)SC1Cc1ccc(F)cc1 (centres undefined) | inactive
Cn1cccc1-c1nc2ccccc2n1C | inactive
CSc1nc2ccc(NC(=O)c3c(F)cccc3F)cc2s1 | inactive
COc1ccc(NC(=O)CSCc2ccc([N+](=O)[O-])cc2)cc1OC | inactive
NS(=O)(=O)c1ccc(CCNC(=O)c2nc(CS(=O)(=O)c3ccc(Cl)cc3)no2)cc1 | inactive
COc1ccc2sc(-c3ccc(S(C)(=O)=O)cc3)c(-c3ccc(C(N)=O)cc3)c2c1 | inactive

SMILES | Potency
Cc1cccc(NC(=O)N2CCN(C)c3ncccc32)c1C | inactive
Cc1c(Cc2ccccc2)c(=O)oc2cc(OCC(N)=O)ccc12 | inactive
O=C1c2ccncc2C(=O)N1C1CCCCC1 | inactive
Cc1ccc(C2Nc3ccccc3C(=O)N2CCN2CCNC2=O)cc1 (centres undefined) | inactive
COc1ccc(CC(=O)Nc2nc(-c3ccc(F)c(F)c3)cs2)cc1OC | 6.51 µM (active)
CCNC(=O)CN(c1ccc(C)cc1)S(=O)(=O)c1ccc(SC)cc1 | inactive
Cn1c(Cc2cccs2)nnc1SCC(=O)Nc1ccccc1 | inactive
Cc1sc2ncnc(SCC(=O)Nc3ccc(CN4CCCC4)cc3)c2c1C | inactive
O=C(Cc1c[nH]c2ccccc12)N/N=C/c1cccc(F)c1 | 3.66 µM (active)
COC(=O)C1=CN(Cc2ccc(OC)cc2)C=C(C(=O)OC)C1c1ccc(O)c(OC)c1 | inactive
CCO[C@H]1OC(C(=O)NCc2ccccc2)=C[C@@H](c2coc3ccccc3c2=O)[C@@H]1CCCO | 9.2 µM (active)
COc1ccc(C2c3c(C)nn(-c4ccccc4)c3NC(=O)N2c2ccccc2)cc1 (centres undefined) | inactive
CCOC(=O)C1(Cc2ccccc2C)CCCN(S(C)(=O)=O)C1 (centres undefined) | inactive
Cc1ccc(C(=O)CSc2ccccc2C(=O)O)cc1 | inactive
Oc1ccc(/C=N/Nc2ccc(C(F)(F)F)cn2)cc1O | 2.59 µM (active)
COc1cc(NC(=O)c2cccs2)ccc1NC(=O)c1ccccc1Cl | inactive
Cc1cc(C)cc(CN2CCc3nnc(C(NS(C)(=O)=O)C(C)C)n3CC2)c1 (centres undefined) | inactive
Cc1cc(C(=O)COc2ccc(Br)cc2F)c(C)n1C1CC1 | 3.26 µM (active)
COC(=O)c1c(C)cc(O)c(C)c1O | inactive
O=C(COc1ccc(Cl)cc1)N(Cc1ccco1)Cc1ccco1 | 20.6 µM (active)
O=c1c2ccccc2nc2n1C(CSCc1cccc(C(F)(F)F)c1)CS2 (centres undefined) | 3.66 µM (active)
CCOC(=O)C1=C(C)N=c2s/c(=C\C(=O)OC)c(=O)n2C1c1ccc(OC)cc1 (centres undefined) | inactive
COc1ccc(C(C[N+](=O)[O-])n2nc(C)cc2C)cc1 (centres undefined) | 6.51 µM (active)
Cc1cc(Nc2cccc(F)c2)n2ncnc2n1 | inactive
O=C(NNS(=O)(=O)c1ccc(F)cc1)C1CCCCC1 | inactive
COc1ccc(N2CCN(c3nc(-c4ccccc4F)nc4ccccc34)CC2)cc1 | 16.4 µM (active)

SMILES | Potency
C(=N\n1cnnc1)/c1cccnc1 | inactive
CCOc1ccccc1NC(=O)Cc1cccs1 | inactive
CCCCNC(=O)CCn1c(=O)c2ccccc2n(Cc2cc(C)ccc2C)c1=O | inactive
O=S(O)CNc1ccc(S(=O)(=O)c2ccc(NCS(=O)O)cc2)cc1 | inactive
Cc1nc2ccc(NC(=S)N3CCC(C)CC3)cc2nc1C | inactive
O=C(Cc1ccc(Br)cc1)N1CCN(c2ccccn2)CC1 | inactive
Cc1cc(Br)cn2c(Cc3ccccc3C(F)(F)F)c(-c3ccc(Cl)cc3)nc12 | inactive
O=C(O)c1ccc2c3c(cccc13)C(=O)N(OS(=O)(=O)c1ccccc1)C2=O | inactive
COc1ccc(S(=O)(=O)Nc2c(C)n(C)n(-c3ccccc3)c2=O)cc1 | inactive
COc1ccc(C2=NN(C(=O)c3ccccc3C(=O)O)C(c3ccccc3O)C2)cc1 (centres undefined) | inactive
O=C(Nc1ccc(Cl)cc1)c1cnn2c1NC(=C1CC1)C=C2C(F)F | inactive
CCOC(=O)c1c(NC(=O)C2(C)Cc3ccccc3C(=O)O2)sc2c1CCCC2 (centres undefined) | 16.4 µM (active)
COc1ccc(N2CCN(CCCNC(=O)C3CCN(S(=O)(=O)N4CCOCC4)CC3)CC2)cc1 | inactive
CC(C)(C)c1ccc(/C=C2\Oc3c(ccc(O)c3CN3CCN(CCO)CC3)C2=O)cc1 | inactive
Nc1nc(SCCOc2ccccc2)n[nH]1 | inactive
CCOC(=O)c1c(NC(=O)c2ccc(S(=O)(=O)N3CCCC(C)C3)cc2)sc2c1CCN(C(C)C)C2 (centres undefined) | 10.3 µM (active)
CCOC(=O)c1c(NC(=O)CSc2nnc(C)c(=O)[nH]2)sc2c1CCC2 | inactive
CC(=O)c1ccc(NC(=O)CSC(=S)N2CCCC2)cc1 | inactive
Cc1c(C)n2c(SCC(=O)NC3CCCC3)nnc2[nH]c1=O | inactive
O=S(=O)(c1ccc(Cl)cc1)c1nc(-c2ccccc2F)oc1NCCN1CCOCC1 | inactive
O=C(Nc1ccc2c(c1)CCC2)c1cccc(S(=O)(=O)Nc2ccccc2Cl)c1 | inactive
FC(F)(F)c1cc(C(F)(F)F)c2ccc(N3CCN(c4ccccc4)CC3)nc2n1 | inactive
COc1ccc(C)cc1-n1c(-c2ccc(C)cc2)cc2c1CC(C)(C)CC2=O | 8.2 µM (active)
Cc1cc(OC(=O)c2ccc(OC(C)C)cc2)c([N+](=O)[O-])c(=O)[nH]1 | inactive
COc1ccccc1N1CC(C(=O)Nc2ccc(S(=O)(=O)N3CCOCC3)cc2)CC1=O (centres undefined) | inactive
O=C(Nc1cccc(-c2nc3ncccc3o2)c1)c1ccco1 | inactive
